Reference: PubChem BioAssay (NCI)
About 83,000 compounds went through this panel and 20% of them were active in at least one assay; those are over-represented in the sample as a whole.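 48-hour exposure, single concentration, 96-well plates; percent growth endpoint where 0 means no net growth. Active: below 10.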 The source made the active and inactive calls.

Tested on: MDA-MB-468 breast
Assay: NCI-60 one-dose screen, 48 h (100 = growth as untreated, 0 = no growth, -100 = all killed)
Conditions: 10 µM unless noted

Row | Structure (SMILES) | growth
1 | O=C1/C=C/[C@@H](O)[C@@H]2C[C@@H](O)C[C@H]2/C=C/CCCCO1 | -36.1% (active)
2 | COc1cc(OC)c(S(N)(=O)=O)cc1C(C)=O | 98.4% (inactive)
3 | COc1cc(/C=C/C(=O)/C=C(/C=C/c2ccc(OC(C)=O)c(OC)c2)OB(F)F)ccc1OC(C)=O | 48.8% (inactive)
4 | COC(=O)C(Cc1ccccc1)NC(=O)NC(=O)NC(=O)CI (stereo not given) | 82.8% (inactive)
5 | O=C(NCc1ccccc1O)c1cccc2ccccc12 | 84.9% (inactive)
6 | C=C1C(=O)O[C@H]2[C@H]1CC/C(CNC(=O)/C=C/c1ccc(Cl)cc1Cl)=C\CC[C@@]1(C)O[C@@H]21 | -89.2% (active)
7 | COc1ccc(C(=O)c2nc3ccccc3n2CC(=O)c2ccc(F)cc2)cc1 | 55% (inactive)
8 | COc1ccc(/C=C/c2cc(N3CCOCC3)c3cc(F)c(F)cc3n2)cc1OC | 14.5% (inactive)
9 | O=C(/C=C/CN1CCOCC1)Nc1cc2c(Nc3ccc(F)c(Cl)c3F)ncnc2cc1OCCOC(F)F | -17.6% (active)
10 | N#Cc1c(Nc2ccc(N3CCOCC3)cc2)nc(SCC(=O)c2ccc(Br)cc2)nc1-c1ccccc1 | 113% (inactive)
11 | O=C1Nc2ccccc2/C1=C\c1ccccc1O | 67.4% (inactive)
12 | CN(C)CCNC(=O)n1cc(-c2ccncc2)c(-c2cc(O)cc(Cl)c2)n1 | 84.1% (inactive)
13 | C=CCN1C(=O)[C@]2(SC1=S)[C@H](c1cccc(Cl)c1)CN(C)[C@]21C(=O)NC2C=CC(Cl)=C[C@H]21 (stereo not given in full) | 27% (inactive)
14 | Cc1ccc(-c2cc3nc(C(Cl)Cl)nc(-c4ccccc4)n3n2)cc1 | -16.4% (active)
15 | COC(=O)[C@]12CCC(C)(C)C[C@H]1[C@H]1/C(=N/OCCc3nn[nH]n3)C[C@@H]3[C@@]4(C)CC[C@H](OC(C)=O)C(C)(C)[C@@H]4CC[C@@]3(C)[C@]1(C)CC2 | 17.3% (inactive)
16 | CC(=O)Nc1scc[n+]1Cc1ccccc1 | 103% (inactive)
17 | N#Cc1c(NC(=O)c2ccccc2C(F)(F)F)sc2c1CCC(=O)C2 | -0.286% (active)
18 | OC(CCC(O)(c1ccccc1)c1ccccc1)(c1ccccc1)c1ccccc1 | 93.6% (inactive)
19 | O=S(=O)(NC1c2ccccc2Oc2ccccc21)c1cc(Cl)ccc1Cl | 78.9% (inactive)
20 | COCCOC(=O)c1ccc(C(C)C)cc1 | 106% (inactive)

Row | Structure (SMILES) | growth
21 | C=CC[P+](c1ccccc1)(c1ccccc1)c1ccccc1 | 10.9% (inactive)
22 | N=C(N)Sc1cccc[n+]1[O-] | 62.4% (inactive)
23 | CCN1C(=S)N(CC)C2C1N=C(SC)N2/N=C/C=C/c1ccccc1[N+](=O)[O-] (stereo not given) | 99.8% (inactive)
24 | O=C(Nc1ccc(-n2ccc3c(NC(=O)c4ccccc4)nccc32)cc1)c1ccc(Cl)c(C(F)(F)F)c1 | -9.71% (active)
25 | Oc1cccc2ccc(-c3nnc(SCc4ccc(O)c5ncccc45)n3-c3ccccc3)nc12 | 6.6% (active)
26 | CCCCc1ccc(NC(=O)C(F)(F)F)cc1 | 109% (inactive)
27 | CCN(CC)CCOc1ccc(Nc2ncc3cc(-c4ccc(O)cc4)c(=O)n(C)c3n2)cc1 | 44.8% (inactive)
28 | NS(=O)(=O)Oc1cccc(-c2nc3sccn3c2-c2ccccc2)c1 | 18.6% (inactive)
29 | O=C(O)c1cn(C2CC2)c2cc(N3CCN(C(=O)N(c4ccccc4)c4nc(-c5ccccc5)cs4)CC3)c(F)cc2c1=O | -0.856% (active)
30 | COc1ccc(C/C(C)=C(\c2ccc(Cl)cc2)c2ccc(OCCN3CCCCC3)cc2)cc1 | 98.2% (inactive)
31 | COC(=O)c1nc(-c2ccccc2)oc1S(=O)(=O)N(C)CCO | 6.31% (active)
32 | Oc1ccc(-c2nc3ccc(/C(=N\N=C\c4ccc(Cl)cc4)c4ccccc4)cc3[nH]2)cc1 | 79.5% (inactive)
33 | COc1ccc(-c2cc(-c3ccccc3)nc(SCCCC(=O)NO)n2)cc1 | -50.5% (active)
34 | CCOC(=O)c1c(-c2ccc(OC)cc2)c(C#N)c2c(C#N)c(N)nn2c1N | 13.2% (inactive)
35 | CCCCCOC(=O)c1ccccc1O | 107% (inactive)
36 | O=C1CC(SC(=S)C2CCCC2=O)C(=O)N1 (stereo not given) | 106% (inactive)
37 | Cc1ccc(/C=C2\Oc3ccc(O)c(O)c3C2=O)cc1 | 58.3% (inactive)
38 | CCCCC(O)c1ccccc1 (stereo not given) | 98.6% (inactive)
39 | COc1ccc(-n2nc(C(=O)NCC(=O)O)nc2-c2ccccc2)cc1 | 115% (inactive)
40 | COc1ccc(-c2nn(-c3cccc(Cl)c3)cc2C=C(C#N)C#N)cc1 | -2.82% (active)
